About 7,900 targets were measured; listed, in parts, are those with a hit and a random draw of the rest. About 0.6% of all pairs of compound and target were hits.
Columns and labels:
Assay in all cases: log2 fold change, soluble protein after heating vs DMSO (PISA); higher = thermal stabilisation; K562 cells, 10 uM, 30 min; active = over 0.2 and 3.5 SD of the protein, either way, in both replicates (recomputed)
[1] = compound: CC1=C(C=C(C=C1)NC(=O)C2=CC(=CC=C2)N(C)C)NC(=O)C3=CC=C(C=C3)O
How it was run: (§1)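 K562 cells at 2×10^6 cells/mL were treated with 10 μM compound for 30 min. Aliquots were heated for 3 min across 48°C-58°C, pooled, and extracted in PBS with 0.5% NP-40 at 4°C; soluble protein was the supernatant after 21,000xg for 90 min. Soluble protein was quantified by TMTpro 16plex LC-MS/MS with channel sums equalised, and reported as log2 fold change in thermal stability against DMSO controls, with values from duplicates.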

[2] = compound: CC1=CC=C(C=C1)SC2=C3C=C(SC3=CN=C2)C(=O)N
How it was run: as §1

[3] = compound: CC1=NC(=CC=C1)C2=C(N=C(N2)C(C)(C)C)C3=CC4=NC=CN=C4C=C3
How it was run: as §1

Nexturastat A = compound: CCCCN(Cc1ccc(C(=O)NO)cc1)C(=O)Nc1ccccc1 [Nexturastat A]
How it was run: as §1

vemurafenib = compound: CCCS(=O)(=O)Nc1ccc(F)c(C(=O)c2c[nH]c3ncc(-c4ccc(Cl)cc4)cc23)c1F [vemurafenib]
How it was run: as §1

[4] = compound: CCCS(=O)(=O)Nc1ccc(F)c(C(=O)c2c[nH]c3ncc(Cl)cc23)c1F
How it was run: as §1

[5] = compound: CCCc1cc(C)[nH]c(=O)c1CNC(=O)c1cc(-c2ccnc(N3CCN(C)CC3)c2)cc2c1cnn2C(C)C
How it was run: as §1

givinostat = compound: CCN(CC)Cc1ccc2cc(COC(=O)Nc3ccc(C(=O)NO)cc3)ccc2c1 [givinostat]
How it was run: as §1

barasertib = compound: CCN(CCCOc1ccc2c(Nc3cc(CC(=O)Nc4cccc(F)c4)[nH]n3)ncnc2c1)CCOP(=O)(O)O [barasertib]
How it was run: as §1

[6] = compound: CC[C@@H]1C(=O)N(C)c2cnc(Nc3ccc(C(=O)NC4CCN(C)CC4)cc3OC)nc2N1C1CCCC1
How it was run: as §1

volasertib = compound: CC[C@@H]1C(=O)N(C)c2cnc(Nc3ccc(C(=O)N[C@H]4CC[C@H](N5CCN(CC6CC6)CC5)CC4)cc3OC)nc2N1C(C)C [volasertib]
How it was run: as §1

[7] = compound: CC[C@H](C)N1C=C(C2=C(C=C(C=C21)C3=CN=C(C=C3)N4CCNCC4)C(=O)NCC5=C(C=C(NC5=O)C)C)C
How it was run: as §1

epoxomicin = compound: CC[C@H](C)[C@@H](C(=O)N[C@@H]([C@@H](C)O)C(=O)N[C@@H](CC(C)C)C(=O)[C@]1(CO1)C)NC(=O)[C@H]([C@@H](C)CC)N(C)C(=O)C [epoxomicin]
How it was run: as §1

[8] = compound: CCn1c(C(=O)N(C2CC2)C2CC2)cc2c3c(ncn3C)c(Nc3cc(C)n(C)n3)nc21
How it was run: as §1

[9] = compound: CCn1cc(-c2ccnc3[nH]c(-c4cccc(CN(C)C)c4)cc23)c(-c2ccc(NC(=O)N(C)C)cc2)n1
How it was run: as §1

[10] = compound: CN(C)CC(=O)Nc1ccc2[nH]c(=O)c3ccccc3c2c1
How it was run: as §1

rosiglitazone = compound: CN(CCOC1=CC=C(C=C1)C[C@H]2C(=O)NC(=O)S2)C3=CC=CC=N3 (racemic) [rosiglitazone]
How it was run: as §1

[11] = compound: CN1C2=C(C3=C1C(=O)N(N=C3)CC4=CC(=CC=C4)N)SC(=C2)S(=O)C
How it was run: as §1

[12] = compound: CN1CCC(CNc2ccc3ncc(-c4cccc(OC(F)(F)F)c4)n3n2)CC1
How it was run: as §1

[13] = compound: CC1=C(C=C(C=C1)NC(=O)C2=CC(=CC=C2)C(C)(C)C#N)NC3=CC4=C(C=C3)N=CN(C4=O)C
How it was run: as §1

Measured: log2 fold change

NKAP (UniProt Q8N5F7)
UniProt Q8N5F7, sequence (Q8N5F7 whole entry, looked up): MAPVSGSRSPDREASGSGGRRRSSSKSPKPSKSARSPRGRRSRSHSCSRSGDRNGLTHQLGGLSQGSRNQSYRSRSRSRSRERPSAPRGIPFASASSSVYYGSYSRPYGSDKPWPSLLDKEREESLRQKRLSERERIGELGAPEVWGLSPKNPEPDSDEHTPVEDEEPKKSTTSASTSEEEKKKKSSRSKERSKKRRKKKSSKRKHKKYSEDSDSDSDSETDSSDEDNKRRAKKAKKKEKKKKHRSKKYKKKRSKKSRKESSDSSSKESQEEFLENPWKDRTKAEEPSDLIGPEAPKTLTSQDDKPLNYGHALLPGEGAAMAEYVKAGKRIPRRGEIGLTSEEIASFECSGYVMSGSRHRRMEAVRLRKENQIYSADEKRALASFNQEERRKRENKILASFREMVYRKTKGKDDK
inactive: [1] 0.233 | [2] 0.017 | [3] 0.052 | Nexturastat A 0.042 | vemurafenib 0.073 | [4] 0.046 | [5] 0.15 | givinostat 0.044 | barasertib -0.165 | [6] 0.026 | volasertib -0.3 | [7] 0.082 | epoxomicin -0.109 | [8] -0.028 | [9] 0.092 | [10] 0.052 | rosiglitazone 0.024 | [11] -0.025 | [12] -0.164

NASP isoform 2 (UniProt P49321)
inactive: [5] 1.06

MXRA7 isoform 3 (UniProt P84157)
UniProt P84157, sequence (P84157 whole entry, looked up): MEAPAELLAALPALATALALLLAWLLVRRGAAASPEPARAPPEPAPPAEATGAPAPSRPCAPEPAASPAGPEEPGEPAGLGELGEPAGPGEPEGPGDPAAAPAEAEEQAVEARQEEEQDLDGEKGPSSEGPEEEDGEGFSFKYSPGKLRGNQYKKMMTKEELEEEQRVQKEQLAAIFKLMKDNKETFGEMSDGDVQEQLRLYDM
inactive: [1] 0.178 | [2] -0.174 | [4] 0.193 | volasertib -0.01

MYO19 (UniProt Q96H55)
inactive: [1] 0.069 | [2] 0.091 | [3] -0.054 | Nexturastat A 0.382 | vemurafenib -0.082 | givinostat 0.143 | barasertib 0.039 | volasertib 0.007 | [7] 0.011 | epoxomicin 0.097 | [8] -0.138 | [9] -0.215 | [10] -0.081 | rosiglitazone 0.121 | [11] 0.076 | [12] 0.404
active: [4] 0.554

OXR1 isoform 2 (UniProt Q8N573)
UniProt Q8N573, sequence (Q8N573 whole entry, looked up): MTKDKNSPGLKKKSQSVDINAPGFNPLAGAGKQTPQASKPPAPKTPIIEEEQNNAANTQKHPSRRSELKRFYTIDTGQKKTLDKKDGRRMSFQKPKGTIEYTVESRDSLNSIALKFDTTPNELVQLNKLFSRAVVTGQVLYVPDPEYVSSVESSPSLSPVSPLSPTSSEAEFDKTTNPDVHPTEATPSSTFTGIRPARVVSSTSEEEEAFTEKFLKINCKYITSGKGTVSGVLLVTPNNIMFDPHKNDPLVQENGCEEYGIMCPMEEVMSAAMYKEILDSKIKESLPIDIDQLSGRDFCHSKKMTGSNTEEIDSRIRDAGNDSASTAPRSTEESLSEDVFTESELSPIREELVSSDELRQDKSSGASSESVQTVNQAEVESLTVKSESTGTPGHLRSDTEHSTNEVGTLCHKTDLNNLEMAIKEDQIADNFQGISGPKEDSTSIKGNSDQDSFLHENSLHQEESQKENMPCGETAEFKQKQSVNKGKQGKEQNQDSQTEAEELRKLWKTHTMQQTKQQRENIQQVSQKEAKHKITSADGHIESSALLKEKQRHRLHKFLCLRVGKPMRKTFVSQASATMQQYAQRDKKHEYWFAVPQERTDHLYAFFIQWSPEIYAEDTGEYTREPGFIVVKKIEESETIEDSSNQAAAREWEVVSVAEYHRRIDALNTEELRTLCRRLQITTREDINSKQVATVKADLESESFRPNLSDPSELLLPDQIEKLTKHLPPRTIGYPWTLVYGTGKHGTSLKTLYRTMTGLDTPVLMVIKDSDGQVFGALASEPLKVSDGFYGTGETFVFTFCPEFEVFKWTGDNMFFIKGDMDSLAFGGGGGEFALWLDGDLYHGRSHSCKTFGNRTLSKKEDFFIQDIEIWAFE
inactive: [1] -0.007 | [2] 0.008 | [3] -0.071 | Nexturastat A 0 | vemurafenib 0.126 | [4] 0.027 | [6] -0.092 | volasertib -0.09 | [7] -0.082 | epoxomicin 0.127 | [9] 0.056 | [10] -0.004 | [11] -0.015 | [12] -0.244

MOB3B (UniProt Q86TA1)
UniProt Q86TA1, sequence (Q86TA1 whole entry, looked up): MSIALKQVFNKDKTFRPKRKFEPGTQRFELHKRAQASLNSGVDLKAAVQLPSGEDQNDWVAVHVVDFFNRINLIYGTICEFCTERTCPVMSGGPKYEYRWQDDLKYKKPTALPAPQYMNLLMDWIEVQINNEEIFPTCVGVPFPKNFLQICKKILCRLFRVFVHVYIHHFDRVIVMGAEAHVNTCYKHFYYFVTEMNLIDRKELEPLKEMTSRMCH
active: volasertib -0.633
inactive: [2] -0.147 | [3] -0.033 | vemurafenib 0.137 | [4] -0.272 | [5] 0.039 | givinostat 0.174 | barasertib 0.018 | [7] -0.045 | [8] 0.149 | [9] -0.016 | [10] 0.034 | rosiglitazone 0.202 | [12] -0.159

MT-ND2 (UniProt P03891)
UniProt P03891, sequence (P03891 whole entry, looked up): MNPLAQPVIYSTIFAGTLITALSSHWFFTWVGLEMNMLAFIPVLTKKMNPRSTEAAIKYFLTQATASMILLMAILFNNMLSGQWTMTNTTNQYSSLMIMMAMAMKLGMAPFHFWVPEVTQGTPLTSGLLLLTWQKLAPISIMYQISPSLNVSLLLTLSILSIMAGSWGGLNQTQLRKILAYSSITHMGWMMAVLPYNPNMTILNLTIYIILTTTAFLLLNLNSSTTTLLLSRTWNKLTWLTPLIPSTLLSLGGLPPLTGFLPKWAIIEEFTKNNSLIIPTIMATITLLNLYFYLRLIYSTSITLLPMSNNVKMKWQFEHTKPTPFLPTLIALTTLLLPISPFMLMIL
inactive: [1] 0.109 | [2] -0.047 | [3] 0.062 | vemurafenib 0.065 | [4] 0.198 | [5] -0.123 | givinostat 0.006 | barasertib 0.079 | volasertib -0.021 | [7] -0.113 | [8] -0.007 | [9] 0.106 | [10] 0.195 | rosiglitazone 0.04 | [11] -0.13 | [12] 0.033

MMADHC (UniProt Q9H3L0)
UniProt Q9H3L0, sequence (Q9H3L0 whole entry, looked up): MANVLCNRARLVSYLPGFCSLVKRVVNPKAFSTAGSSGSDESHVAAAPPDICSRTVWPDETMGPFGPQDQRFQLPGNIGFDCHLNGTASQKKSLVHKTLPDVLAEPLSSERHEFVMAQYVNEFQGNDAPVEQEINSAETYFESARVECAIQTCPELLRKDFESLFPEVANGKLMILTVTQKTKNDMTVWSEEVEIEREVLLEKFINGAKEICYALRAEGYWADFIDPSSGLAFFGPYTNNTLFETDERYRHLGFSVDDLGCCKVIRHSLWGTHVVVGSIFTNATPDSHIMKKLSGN
active: volasertib -0.482
inactive: [1] 0.001 | [2] -0.078 | [3] -0.078 | vemurafenib 0.067 | [4] -0.057 | [5] 0.108 | givinostat 0.04 | barasertib 0.029 | [6] -0.024 | [7] 0.087 | [8] -0.013 | [9] 0.03 | [10] 0.006 | rosiglitazone 0.015 | [11] 0.047 | [12] 0.181

NAP1L1 (UniProt B7Z9C2)
inactive: [3] 0.14 | vemurafenib -0.304 | [5] -0.109 | givinostat -0.053 | barasertib -0.002 | [6] -0.118 | [7] -0.008 | [8] -0.132 | [9] 0 | [10] -0.244 | rosiglitazone 0.146 | [11] -0.053 | [12] -0.152

NELFCD (UniProt Q8IXH7)
UniProt Q8IXH7, sequence (Q8IXH7 whole entry, looked up): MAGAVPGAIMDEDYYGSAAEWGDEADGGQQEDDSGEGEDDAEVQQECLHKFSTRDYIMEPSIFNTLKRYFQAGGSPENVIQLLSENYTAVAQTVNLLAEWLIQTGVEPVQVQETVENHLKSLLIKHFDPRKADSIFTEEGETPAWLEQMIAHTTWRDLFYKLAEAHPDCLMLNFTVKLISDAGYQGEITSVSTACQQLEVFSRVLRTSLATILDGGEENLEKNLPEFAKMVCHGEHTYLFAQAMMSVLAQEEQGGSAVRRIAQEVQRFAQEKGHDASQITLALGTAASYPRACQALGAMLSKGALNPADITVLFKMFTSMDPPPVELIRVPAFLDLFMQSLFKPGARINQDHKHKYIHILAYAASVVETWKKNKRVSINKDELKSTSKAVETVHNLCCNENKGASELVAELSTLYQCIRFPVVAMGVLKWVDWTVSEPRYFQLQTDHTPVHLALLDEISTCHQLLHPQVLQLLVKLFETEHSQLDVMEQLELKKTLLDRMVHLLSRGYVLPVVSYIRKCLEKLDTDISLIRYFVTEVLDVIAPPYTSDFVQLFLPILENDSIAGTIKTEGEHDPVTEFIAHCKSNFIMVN
active: volasertib -0.562
inactive: [2] 0.02 | [3] 0.18 | Nexturastat A 0.094 | vemurafenib 0.15 | [4] 0.051 | givinostat 0.167 | barasertib 0 | [7] 0.244 | epoxomicin -0.052 | [8] -0.044 | [9] -0.113 | [10] 0.298 | rosiglitazone 0.015 | [11] -0.05 | [12] 0.226

NRGN (UniProt Q92686)
UniProt Q92686, sequence (Q92686 whole entry, looked up): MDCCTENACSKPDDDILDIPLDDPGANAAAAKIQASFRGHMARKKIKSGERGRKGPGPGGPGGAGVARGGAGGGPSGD
inactive: [1] -0.168 | [2] 0.087 | [3] -0.171 | Nexturastat A 0.143 | [4] 0.032 | givinostat -0.034 | barasertib -0.14 | volasertib 0.052 | [7] -0.088 | epoxomicin 0.162 | [8] 0.021 | [9] 0.14 | rosiglitazone 0.127 | [12] -0.547

NOS1AP (UniProt O75052)
UniProt O75052, sequence (O75052 whole entry, looked up): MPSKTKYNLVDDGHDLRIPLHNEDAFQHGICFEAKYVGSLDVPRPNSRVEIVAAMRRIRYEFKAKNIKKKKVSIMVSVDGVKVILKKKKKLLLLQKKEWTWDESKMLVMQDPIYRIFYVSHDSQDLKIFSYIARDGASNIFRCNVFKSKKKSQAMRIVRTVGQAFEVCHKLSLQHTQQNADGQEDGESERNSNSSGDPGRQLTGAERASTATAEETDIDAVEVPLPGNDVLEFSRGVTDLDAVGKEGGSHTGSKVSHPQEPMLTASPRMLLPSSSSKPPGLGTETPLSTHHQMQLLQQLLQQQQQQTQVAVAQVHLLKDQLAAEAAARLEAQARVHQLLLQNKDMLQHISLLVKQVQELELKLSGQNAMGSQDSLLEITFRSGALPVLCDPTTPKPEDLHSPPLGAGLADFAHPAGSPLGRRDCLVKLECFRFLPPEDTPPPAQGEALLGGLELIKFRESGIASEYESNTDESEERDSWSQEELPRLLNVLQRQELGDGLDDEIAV
inactive: [1] -0.016 | [2] 0.08 | Nexturastat A -0.058 | vemurafenib -0.335 | [4] -0.161 | [5] 0.101 | givinostat -0.117 | barasertib 0.046 | [6] 0.092 | volasertib 0.035 | epoxomicin 0.056 | [8] 0.04 | [10] 0.225 | rosiglitazone -0.001

NA (UniProt B2RBV5)
UniProt B2RBV5, sequence (B2RBV5 whole entry, looked up): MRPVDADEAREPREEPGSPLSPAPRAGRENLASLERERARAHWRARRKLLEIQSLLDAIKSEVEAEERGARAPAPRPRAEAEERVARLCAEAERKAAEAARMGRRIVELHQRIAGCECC
active: epoxomicin 0.593
inactive: [13] -0.022 | [2] -0.245 | Nexturastat A 0.292 | [4] 0.005 | [5] 0.021 | barasertib 0.002 | [6] 0.135 | volasertib 0.163 | [7] 0.049 | [9] 0.128 | rosiglitazone -0.009 | [12] -0.08

MRM2 (UniProt Q9UI43)
UniProt Q9UI43, sequence (Q9UI43 whole entry, looked up): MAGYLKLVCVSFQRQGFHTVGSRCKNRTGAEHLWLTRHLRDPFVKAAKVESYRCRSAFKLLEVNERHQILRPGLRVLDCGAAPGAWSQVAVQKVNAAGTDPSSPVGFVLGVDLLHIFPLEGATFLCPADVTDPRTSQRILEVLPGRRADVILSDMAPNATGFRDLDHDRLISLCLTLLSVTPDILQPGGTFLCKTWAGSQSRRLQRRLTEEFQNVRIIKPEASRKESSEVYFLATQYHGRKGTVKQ
inactive: [2] 0.046 | vemurafenib 0.047 | [4] -0.078 | givinostat 0.001 | volasertib -0.083 | [7] 0.008 | [8] 0.065 | [10] -0.122 | [11] -0.042

NNMT (UniProt P40261)
inactive: [13] 0.038 | [2] 0.012 | [3] 0.039 | Nexturastat A -0.082 | vemurafenib 0.011 | [4] -0.001 | [5] -0.093 | givinostat -0.076 | barasertib -0.04 | [6] 0.003 | volasertib -0.197 | [7] 0.023 | epoxomicin 0.039 | [8] 0.017 | [9] -0.068 | [10] -0.042 | rosiglitazone 0.007 | [11] -0.025 | [12] -0.152

NA, A0A1W2PSA9
inactive: [1] 0.108 | [9] 0.08 | [11] 0.279 | [12] 0.057

ORC3 (UniProt Q9UBD5)
inactive: [6] -0.167

NIPSNAP3B (UniProt Q9BS92)
UniProt Q9BS92, sequence (Q9BS92 whole entry, looked up): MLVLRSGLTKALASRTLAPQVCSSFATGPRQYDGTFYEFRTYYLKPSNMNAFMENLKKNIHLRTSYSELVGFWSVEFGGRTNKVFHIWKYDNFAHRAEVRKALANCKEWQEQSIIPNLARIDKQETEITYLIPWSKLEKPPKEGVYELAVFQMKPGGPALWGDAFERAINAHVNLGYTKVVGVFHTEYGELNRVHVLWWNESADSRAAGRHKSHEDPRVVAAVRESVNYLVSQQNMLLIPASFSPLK
inactive: [13] -0.133 | [2] 0.049 | [3] 0.023 | vemurafenib 0.065 | [4] 0.016 | [5] -0.001 | givinostat -0.088 | barasertib 0.016 | [6] -0.238 | volasertib -0.028 | [7] 0.039 | [8] -0.039 | [9] -0.019 | [10] -0.088 | rosiglitazone -0.069 | [11] -0.176 | [12] 0.073

NDUFB1 (UniProt O75438)
UniProt O75438, sequence (O75438 whole entry, looked up): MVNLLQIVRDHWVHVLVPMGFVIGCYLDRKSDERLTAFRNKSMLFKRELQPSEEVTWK
active: epoxomicin 0.396 | [12] 0.282
inactive: [13] -0.087 | [2] -0.08 | [3] 0.067 | Nexturastat A 0.027 | vemurafenib -0.001 | [4] 0.065 | [5] 0.025 | givinostat -0.015 | barasertib -0.009 | [6] -0.004 | volasertib -0.08 | [7] -0.099 | [8] -0.026 | [9] -0.102 | [10] 0.006 | rosiglitazone 0.009

NEU3 isoform 2 (UniProt Q9UQ49)
UniProt Q9UQ49, sequence (Q9UQ49 whole entry, looked up): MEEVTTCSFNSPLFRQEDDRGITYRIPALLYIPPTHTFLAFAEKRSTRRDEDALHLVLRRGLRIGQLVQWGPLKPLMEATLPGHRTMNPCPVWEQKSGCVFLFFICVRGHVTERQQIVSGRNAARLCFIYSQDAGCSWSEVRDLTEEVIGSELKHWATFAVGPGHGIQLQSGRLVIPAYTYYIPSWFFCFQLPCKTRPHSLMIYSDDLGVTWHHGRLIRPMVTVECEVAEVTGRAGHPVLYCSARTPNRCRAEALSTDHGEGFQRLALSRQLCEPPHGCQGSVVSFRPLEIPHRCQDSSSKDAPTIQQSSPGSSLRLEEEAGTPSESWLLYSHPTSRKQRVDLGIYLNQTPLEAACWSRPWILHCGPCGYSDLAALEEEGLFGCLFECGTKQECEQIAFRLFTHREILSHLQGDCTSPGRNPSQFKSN
inactive: [13] 0.022 | [2] -0.112 | [4] 0.133 | givinostat 0.189 | volasertib -0.158 | [8] -0.074

MLST8 (UniProt Q9BVC4)
inactive: [13] 0.118 | [2] 0.094 | [3] -0.079 | Nexturastat A 0.001 | vemurafenib 0.009 | [4] 0.031 | [5] -0.035 | givinostat -0.058 | barasertib 0.038 | [6] -0.22 | [7] 0.05 | epoxomicin -0.02 | [8] -0.099 | [10] 0.109 | rosiglitazone -0.029 | [11] -0.016
active: volasertib -0.353

MOB2 isoform 3 (UniProt Q70IA6)
UniProt Q70IA6, sequence (Q70IA6 whole entry, looked up): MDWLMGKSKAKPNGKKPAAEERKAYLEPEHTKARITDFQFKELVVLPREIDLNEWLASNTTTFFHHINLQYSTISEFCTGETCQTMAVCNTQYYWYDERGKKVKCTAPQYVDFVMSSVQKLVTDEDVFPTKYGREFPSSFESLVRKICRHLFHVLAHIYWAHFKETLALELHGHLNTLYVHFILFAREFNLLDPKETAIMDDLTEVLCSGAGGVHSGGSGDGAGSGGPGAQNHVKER
inactive: [1] -0.039 | [2] 0.081 | Nexturastat A -0.149 | [4] 0.018 | [5] 0.163 | givinostat 0.061 | barasertib -0.121 | volasertib -0.231 | [7] 0.207 | epoxomicin -0.193 | [8] -0.036 | [9] -0.029 | rosiglitazone -0.004 | [12] -0.103

OGFOD2 (UniProt Q6N063)
active: [9] -0.372
inactive: [1] -0.007 | [3] -0.091 | Nexturastat A 0.117 | vemurafenib 0.001 | [5] 0.037 | givinostat -0.041 | barasertib 0.059 | [6] -0.007 | [7] -0.019 | epoxomicin 0.08 | [8] -0.033 | [10] 0.035 | rosiglitazone -0.027 | [11] 0.147 | [12] -0.112

NKTR (UniProt P30414)
inactive: [2] -0.041 | [4] -0.4 | [5] -0.045 | givinostat 0.532 | barasertib 0.042 | volasertib -0.152 | [8] -0.102 | rosiglitazone 0.39

Reference: the supplement of paper PMC10849652
